sEH inh = inhibitors of human soluble epoxide hydrolase | P34913 | recombinant human sEH enzymatic activity assay | inhibition, % at 2 µM | 0.34% of 91,000 active | AID 707; in the data active = inhibition above about 80%
CYP2C19 activ = activators of human cytochrome P450 2C19 | recombinant CYP2C19, luciferin-H EGE luminescence; stronger effect = higher value; 0 = fully inhibited enzyme, 1 = untreated enzyme | activation factor at 5 µM | 96,000 tested, under 10 active | AID 1025;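 active = activation factor of at least 2 at 5 µM in the primary screen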;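 note: 0 = wells with 2.5 mM tranylcypromine and 1 = vehicle-only wells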
Target sequence (P33261 whole entry, looked up): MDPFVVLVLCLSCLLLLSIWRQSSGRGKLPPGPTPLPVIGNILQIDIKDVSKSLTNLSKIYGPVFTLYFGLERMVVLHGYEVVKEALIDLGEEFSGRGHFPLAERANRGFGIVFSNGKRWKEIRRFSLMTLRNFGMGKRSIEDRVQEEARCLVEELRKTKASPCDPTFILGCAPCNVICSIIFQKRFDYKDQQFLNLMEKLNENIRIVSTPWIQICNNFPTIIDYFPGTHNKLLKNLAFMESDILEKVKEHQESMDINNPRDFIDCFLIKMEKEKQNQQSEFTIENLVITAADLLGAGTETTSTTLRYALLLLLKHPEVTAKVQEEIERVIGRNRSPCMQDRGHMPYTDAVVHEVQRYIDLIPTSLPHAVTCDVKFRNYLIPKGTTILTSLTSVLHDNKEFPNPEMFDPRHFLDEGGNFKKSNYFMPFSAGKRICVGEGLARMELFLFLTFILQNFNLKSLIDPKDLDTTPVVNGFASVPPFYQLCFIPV
CYP2C9 activ = increases human cytochrome P450 2C9 activity. P11712. activation factor at 5 µM. AID 1024. 1.4% of 96,000 active. recombinant CYP2C9, luciferin-H conversion, luminescence; stronger effect = higher value; factor 1 = untreated enzyme, 0 = blocked;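 active = activation factor of 2 or more for CYP2C9 at a 5 µM dose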;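 note: 0 = sulfaphenazole-blocked wells and 1 = vehicle-only wells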
CYP2C9 inh = inhibitors of human CYP2C9; inhibition, % at 5 µM; CYP2C9 Supersomes, luciferin-H conversion, luminescence; 20% of 96,000 active;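 active = blocking of liver enzyme CYP2C9 beyond about 50% at 5 µM, limit read from the data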
CYP2C19 inh = blocks human cytochrome P450 2C19 | P33261 | CYP2C19 Supersomes, luciferin-H EGE luminescence, 30 min | inhibition, % at 5 µM | 21% of 96,000 active | AID 778;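 active = CYP2C19 inhibition above a set limit at 5 µM in the primary screen, cut at about 50% in these data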;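 note: plate controls were negative control wells for no effect and 2.5 mM tranylcypromine positive control for full effect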
sEH act = activators of human soluble epoxide hydrolase; purified human sEH enzymatic activity, activator screen; activation, % at 2 µM; 0.04% of 91,000 active; AID 717; in the data active = activation above about 37%
* hit, by the source's call; . = no result given. Most compounds without a hit are left out; they make up all but 27% or so of the library.

SMILES	sEH inh	CYP2C19 activ	CYP2C9 activ	CYP2C9 inh	CYP2C19 inh	sEH act
Cc1nc(CC(=O)c2ccc(O)cc2O)cs1	8.7	0.8	0.8	25.0	22.9	-9.2
CCCCc1ccc(-c2c(C#N)c(N)nc3c2CCCC3)s1	-11.3	0.8	1.2	-23.5	16.7	13.9
COc1ccc(-n2c(N)c(Br)c(=O)[nH]c2=O)cc1	-20.3	1	1	3.5	-3.3	20.3
COc1ccc(OC)c(NS(=O)(=O)c2ccc3c(c2)n(C)c(=O)n3C)c1	-1.5	0.2	0.5	45.2	77.9*	-1.0
COc1ccc(OC)c(S(=O)(=O)n2nc(C)cc2C)c1	-11.6	0.3	0.9	14.3	68.1*	12.4
Cc1cc(C)c(NC(=O)CN2CCN3CCCC3C2)c(C)c1 (stereo not drawn)	-4.9	1	1.1	-10.5	-0.5	3.2
O=C(COC(=O)c1cncc(Br)c1)NCC1CCCO1 (stereo not drawn)	2.0	0.8	1	-0.1	18.3	0.9
CN1C(=O)c2ccccc2C(C(=O)NCC2CCCO2)C1c1c[nH]c2ccccc12 (stereo not drawn)	-0.1	1.2	1.2	-21.8	-20.2	-1.7
COC(=O)c1ccsc1NC(=O)CSc1nnnn1-c1ccccc1SC	8.5	0.9	2*	-98.4	5.9	-5.0
CCN(CC)C(=O)CN(c1cc(Cl)ccc1OC)S(C)(=O)=O	1.3	.	.	.	.	0.3
O=C(c1cccs1)N(Cc1ccco1)Cc1cc2ccccc2[nH]c1=O	.	0.3	0.3	67.3*	74.8*	.
Cc1ccc(-c2nnn(CC(=O)N(CC(=O)NCC3CCCO3)c3ccccc3)n2)o1 (stereo not drawn)	3.6	0.8	0.9	11.3	17.8	-2.9
O=C(NCc1ccco1)C(c1ccc(F)cc1)N(CC1CCCO1)C(=O)Cn1nnc2ccccc21 (stereo not drawn)	-2.4	0.7	0.7	27.6	33.1	1.8
Cc1nc(SCC(=O)NCCc2ccccc2)n[nH]1	-20.1	0.6	1	3.4	37.6	19.5
CCOC(=O)c1c(C)nc2sc3c(=O)n(-c4ccc(OC)cc4)cnc3c2c1-c1ccc(OC)cc1	-4.3	0.3	0.2	80.3*	74.3*	4.4
CCCC(=O)n1nc(-c2ccccc2)nc1SC	0.9	.	.	.	.	2.7
Cn1c(-c2ccccc2)cnc1SCC(=O)NCc1ccco1	-6.9	0.7	0.7	29.0	26.2	6.9
Cc1ccccc1NC(=O)CSc1nc2ccccc2o1	3.1	0.4	0.9	10.3	59.0*	-3.8
Cc1cc(NC(=O)CSc2nnc(-c3ccncc3)n2N)ccc1Br	-11.7	0.5	0.1	87.3*	47.8	9.6
Cc1ccc(/C=C/C2=Cc3c(sc(NC(=O)CSc4n[nH]c(N)n4)c3C#N)C(C)(C)C2)o1	28.6	0.8	0.1	90.6*	20.2	-27.5
COc1ccc(N2CCN(C(=O)c3cc4c(-c5ccc(Cl)cc5)nn(C)c4s3)CC2)cc1	-6.9	0.8	0.4	64.0*	23.4	5.5
CCC(NC(=O)Nn1cnnc1)(C(F)(F)F)C(F)(F)F	-18.4	.	.	.	.	13.4
Cc1ccc(C)c(Cn2cnc3c(cnn3C(C)(C)C)c2=O)c1	-1.0	0	0.6	35.2	96.8*	0.6
CC(=O)Nc1ccc(S(=O)(=O)N(c2cccnc2)S(=O)(=O)c2ccc(NC(C)=O)cc2)cc1	-6.2	.	.	.	.	7.6
OC12CCCCC1C(c1ccc3c(c1)OCO3)N(Cc1ccc(F)cc1)CC2 (stereo not drawn)	14.9	0.3	0.5	45.4	72.0*	-16.6
SMILES	sEH inh	CYP2C19 activ	CYP2C9 activ	CYP2C9 inh	CYP2C19 inh	sEH act
Cc1ccc(CSCCNC(=O)/C=C/c2ccccc2Cl)cc1	58.5	1	0.9	7.6	4.2	-57.5
CCCC[n+]1ccn(-c2nc3ccccc3nc2[N-]S(=O)(=O)c2ccc(C)cc2)c1	-5.8	0.7	0.3	72.0*	25.2	7.8
O=C(OCn1cncn1)c1ccc(Cl)cc1Cl	11.8	0.5	0.6	38.0	49.5	-11.2
Cc1cccc(NC(=O)CCN2CC(C)OC(C)C2)c1 (stereo not drawn)	15.4	0.3	1	2.5	72.9*	-14.3
Cc1sc(NC(=O)c2ccco2)c(C(c2cccnc2)N2CCCC2)c1C (stereo not drawn)	.	0.7	0.5	53.4*	33.1	.
CCOc1ccc(-c2nnn(CC(=O)NCc3ccc(F)cc3)n2)cc1OCC	2.6	0.4	0.7	34.8	64.6*	-3.1
CCc1noc2c1/C(=N\O)CC(c1ccccc1)C2 (stereo not drawn)	4.0	0.2	0.3	72.5*	75.8*	-6.3
CCOc1cc(S(=O)(=O)NCCc2cccc(C)c2)c(OCC)cc1-n1cnnn1	3.2	0.6	0.2	80.4*	35.5	0.0
CC(=O)c1sc(Nc2ccccn2)nc1C	0.2	1.2	1	-4.1	-16.4	-1.3
COc1ccc(OC)c(NC2c3ccccc3C(=O)N2Cc2ccc3c(c2)OCO3)c1 (stereo not drawn)	-5.3	0.6	0.6	41.8	43.3	4.3
O=C(CCN1C(=O)COc2ccccc21)NCc1cccs1	3.4	0.2	1.1	-9.5	84.1*	-4.1
COc1ccc(OC)c(N(CC(=O)Nc2cccnc2)S(C)(=O)=O)c1	-8.5	0.4	0.7	32.6	55.7*	8.6
Cc1cc(Br)ccc1SCC(=O)OCC(=O)N1CCN(C(=O)c2ccco2)CC1	1.4	0.3	0.4	61.3*	66.3*	-2.6
COc1ccccc1C(=O)Nc1c2c(nn1-c1cccc(C)c1C)CS(=O)(=O)C2	-4.5	1	1.1	-7.6	-2.3	2.6
CCCC1(c2ccccc2)NC(=O)N(CC(=O)Nc2sc(-c3ccccc3)cc2C(=O)OCC)C1=O (stereo not drawn)	11.8	0.9	0.4	60.3*	5.3	-10.5
C=CCn1c(=O)/c(=C2/SC(C)=C(C)N2CC)s/c1=C1/C(=O)N(C)C(=S)N1c1ccccc1	-5.0	.	.	.	.	3.1
O=C(c1ccccc1S(=O)(=O)NCC(O)COc1ccc([N+](=O)[O-])cc1)N1CCCCC1 (stereo not drawn)	.	0.9	0.9	9.9	10.7	.
Cc1ccc(C)c(CN2C(=O)C(C)Oc3ccc(C)cc32)c1 (stereo not drawn)	5.4	0.6	0.9	8.7	43.3	-6.9
O=C(Nc1nnc(SCC(=O)N2CCCCC2)s1)c1cccs1	.	1.1	1	1.0	-7.8	.
O=C(CSc1ccc2nnc(-c3ccncc3)n2n1)Nc1ccc2c(c1)OCO2	8.4	0.9	0.4	57.5*	6.2	-9.1
Cc1cc(NS(=O)(=O)c2ccc(CC(C)C)cc2)no1	-9.1	0.3	0.1	90.0*	72.5*	11.6
O=C1CC(c2ccc(S(=O)(=O)N3CCN(c4ccccc4)CC3)cc2)CN1 (stereo not drawn)	7.9	0.9	0.8	19.3	9.7	-4.8
CC1=C(C(=O)Nc2ccccc2)C(c2sccc2C)n2nnnc2N1 (stereo not drawn)	5.5	0.8	1	2.1	21.4	-4.2
O=c1[nH]c2ccccc2n1CCCOc1ccccc1	-0.3	0.2	1	4.6	81.6*	0.4
CC(C)Cc1ccc(C#N)c(SCC(N)=O)n1	0.2	0.4	0.7	26.0	61.3*	-0.6
Cn1c(=O)oc2cc(S(=O)(=O)N3CCCC(C(=O)N4CC=C(c5ccccc5)CC4)C3)ccc21 (stereo not drawn)	12.2	0.3	1.2	-22.3	72.1*	-9.0
O=C(CSc1ccc2nnc(-c3ccncc3)n2n1)Nc1ccc2c(c1)OCCO2	11.2	0.9	0.4	56.5*	6.0	-11.8

Compound activity as filed in PubChem BioAssay.
